Test [1] concerns the target Cytochrome P450 1A2 (Homo sapiens) (UniProt P05177). As to the kind of experiment: p450-cyp1a2 (AID 410; calls by dose curve; note: potency is the fitted concentration of half-maximal effect). An outline of the steps: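 Luminescent readout of luciferin formed from Luciferin-ME by human CYP1A2; data normalized against complete inhibition by 57 uM furafylline. Enzyme 20nM, substrate 100uM at Km, 100mM KPO4 buffer, 60 min reaction at room temperature.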
For test [2], the target named is Glucocorticoid receptor (Homo sapiens) (UniProt P04150). As to the kind of experiment: GR-EFC Redistribution (AID 451; calls by dose curve; note: potency is the fitted concentration of half-maximal effect). The conditions noted are these: CHO-K1 GR-EFC translocation, beta-gal luminescence, 2 h. An outline of the steps: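 CHO-K1 cells stably expressing nuclear-localized β-gal enzyme acceptor and GR fused C-terminally to the enzyme donor fragment; ligand-driven nuclear translocation restores β-gal by complementation. Compounds titrated up to 46 uM final, 2 h at 37 °C; luminescence read.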

The target in test [3] is 3',5'-cyclic-AMP phosphodiesterase 4B (Homo sapiens) (UniProt Q07343). Briefly: qHTS Assay for Inhibitors of PDE-IV (AID 607; active = well fitted activation curve with a large enough effect in the main read-out, with a control signal flat, not every such curve was filed as active; note: % of control where 0% means no effect). An outline of the steps:
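ACTOne HEK293 cells carry a modified cAMP-gated CNG channel and express endogenous PDE4; plated 1000 cells/well, compounds up to 22.9 uM final. Membrane-potential dye fluorescence (ex 535/em 590) was read; parental cells received 10 uM forskolin + 100 uM RO 20-1724.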
In general terms: qHTS replaces the single test concentration by a dilution series.

In test [4] the target is Cytochrome P450 3A4 (Homo sapiens) (UniProt P08684). As to the kind of experiment: qHTS Assay for Inhibitors and Substrates of Cytochrome P450 3A4 (AID 884). Note: potency is the fitted concentration of half-maximal effect; nearly all actives have a fitted effect of over 50% in size. An outline of the steps: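 20 nM human CYP3A4 with 25 uM Luciferin-PPXE (at KM) in 200 mM KPO4, preincubated 10 min with compound; NADPH regeneration started a 60 min RT reaction. Luciferin detected by luminescence, normalized to 57 uM ketoconazole as full inhibition.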

Test [5] shares this target. As to the kind of experiment: qHTS Assay for Activators of Cytochrome P450 3A4 (AID 885). Note: nearly all actives have a fitted effect of over 65% in size. An outline of the steps:
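20nM CYP3A4 + 25uM Luciferin-PPXE (=KM), 200mM KPO4; cpd 10 min RT; NADPH regen, 60 min RT; stop w/ detection buffer, 20 min; luminescence. Normalized to 57 uM ketoconazole.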

The target of test [6] is Cytochrome P450 2D6 (Homo sapiens) (UniProt P10635). Briefly: qHTS Assay for Inhibitors and Substrates of Cytochrome P450 2D6 (AID 891). Note: potency is the fitted concentration of half-maximal effect; nearly all actives have a fitted effect of over 60% in size. An outline of the steps:
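Human CYP2D6 (5 nM) with 30 uM Luciferin-ME EGE (at Km) in 100 mM KPO4, compound preincubated 10 min, then NADPH regeneration system for 60 min at room temperature. Luciferin read by luminescence; normalized to 1.43 uM quinidine.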

Test [7] addresses Cytochrome P450 2C19 (Homo sapiens) (UniProt P33261). As to the kind of experiment: qHTS Assay for Inhibitors and Substrates of Cytochrome P450 2C19 (AID 899). Note: potency is the fitted concentration of half-maximal effect; nearly all actives have a fitted effect of over 60% in size. An outline of the steps: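 NADPH-dependent conversion of Luciferin-H EGE (10uM, at KM) by 5nM enzyme in 50mM KPO4, 60 min at 37C following 10 min compound preincubation. Stopped with luciferin detection buffer; luminescence read after 20 min.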

Test [8] addresses DNA dC->dU-editing enzyme APOBEC-3G (Homo sapiens) (UniProt Q9HC16). As to the kind of experiment: qHTS for inhibitors of Vif-A3G interactions: Validation (AID 588379). Note: 0% is about no effect. An outline of the steps: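 HeLa cells stably expressing Vif and A3G-eYFP, 700 cells/well, incubated overnight at 37 deg C, then exposed to compound overnight at 37 deg C. Inhibition of Vif-mediated degradation read as increased yellow fluorescence (Ex 488/Em 500-530) by laser-scanning cytometry.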

The nature of test [9]: P-glycoprotein substrates identified in KB-3-1 adenocarcinoma cell line, qHTS therapeutic library screen (AID 1346986). Note: nearly all actives have a fitted effect of over 60% in size. An outline of the steps:
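Resistance attributable to P-gp was assessed by comparing AC50 in KB-8-5-11 with parental KB-3-1 and by tariquidar reversal. Cells were exposed 72 h and viability read by CellTiter-Glo.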

Test [10] is described as follows: P-glycoprotein substrates identified in KB-8-5-11 adenocarcinoma cell line, qHTS therapeutic library screen (AID 1346987). Note: nearly all actives have a fitted effect of over 65% in size. An outline of the steps:
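Steps: plate 500 KB-8-5-11 cells/well in DMEM + 10% FCS (colchicine removed); pin compounds in dose-response; incubate 72 h, 37 degree C, 5% CO2; add CellTiter-Glo, 5 min; read luminescence.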

For test [11], the system named is Zika virus NS2B-NS3 protease. Briefly: Primary screen GU AMC qHTS for Zika virus inhibitors (AID 1347154).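 Note: 0% = no-inhibitor control and -100% = no-enzyme control; nearly all actives have a fitted effect of over 70% in size.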 An outline of the steps:
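Unlinked Zika NS2B hydrophilic domain/NS3 protease domain noncovalent complex (25 nM final) in 10 mM Tris-HCl pH 8.0, 0.01% Tween 20, with AMC peptide substrate. Fluorescence (ex 340, em 450 nm) change over 15 min, room temperature; percent inhibition fitted to 4-parameter Hill equation.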

A short description of test [12]: Primary qHTS for small molecule stabilizers of the endoplasmic reticulum resident proteome: Secreted ER Calcium Modulated Protein (SERCaMP) assay (AID 1508630). Note: % is set by controls: 0 for no effect and ±100 for the full control effect. An outline of the steps: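 GLuc-SERCaMP-expressing SH-SY5Y cells, pretreated 16 h with compound, are challenged with thapsigargin to empty ER calcium stores; after 4 h, coelenterazine is added directly to the medium and luminescence is imaged.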

Test [13] is described as follows: Primary qHTS for inhibitors of nuclear receptor binding SET domain protein 2 (NSD2) in an isogenic RCH-ACV NSD2 p.E1099K mutant (9B) (AID 1645876). Note: % is set by controls: 0 for no effect and ±100 for the full control effect; nearly all actives have a fitted effect of over 70% in size.
The nature of test [14]: Primary qHTS for inhibitors of nuclear receptor binding SET domain protein 2 (NSD2) in an RCH-ACV wild type WT cells (2C) (AID 1645877). Note: nearly all actives have a fitted effect of over 70% in size.
Test [15] has as its target Glutathione peroxidase 1 (Homo sapiens) (UniProt P07203). As to the kind of experiment: Primary qHTS Assay for Inhibitors of Recombinant Selenoprotein Glutathione Peroxidase 1 (GPX1) (AID 1845191). Note: nearly all actives have a fitted effect of over 65% in size. An outline of the steps:
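Recombinant GPX1 (10 nM final) was preincubated with compound for 30 min at room temperature, then reacted with 1 mM GSH, 0.5 mM CHP, 0.5 mM NADPH and 100 nM glutathione reductase; NADPH fluorescence (340/450 nm) was read at 0 and 15 min.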

Test [16] addresses Glucocorticoid receptor (Homo sapiens) (UniProt P04150). As to the kind of experiment: GR-GFP Redistribution (AID 450;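 active = compounds whose dose series gives a full or clear partial fitted curve of increased nuclear translocation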; note: potency is the fitted concentration of half-maximal effect). Particulars: U2OS GR-GFP nuclear translocation, laser cytometry, 2 h.
The target in test [17] is Cytochrome P450 2C9 (Homo sapiens) (UniProt P11712). Briefly: qHTS Assay for Inhibitors and Substrates of Cytochrome P450 2C9 (AID 883). Note: potency is the fitted concentration of half-maximal effect; nearly all actives have a fitted effect of over 60% in size. An outline of the steps:
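A luminogenic readout tracked human CYP2C9 (10nM) converting deoxyluciferin (100uM, at KM) in 25mM KPO4 during 60 min at 37C with regenerated NADPH. Values normalized to 57uM sulphaphenazole as complete inhibition.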

The target in test [18] is Ubiquitin carboxyl-terminal hydrolase 1 (Homo sapiens) (UniProt O94782). Briefly: Inhibitors of USP1/UAF1: Pilot qHTS (AID 504865).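 Note: rhodamine fluorescence freed from ubiquitin-rhodamine substrate followed over time; top concentration of the series differs between compounds; % is set by controls: 0 for no effect and ±100 for the full control effect; nearly all actives have a fitted effect of over 35% in size.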 An outline of the steps: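 Kinetic fluorescence assay: 1nM USP1/UAF1, 15 min compound preincubation, then 150nM Ub-Rho; 480/540 nm.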
The nature of test [19]: qHTS profiling of the MIPE4 collection as inhibitors of Plasmodium falciparum (3D7) proliferation (AID 743344; call rule not given here;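 note: scaled between DMSO vehicle wells and 0.29 µM artemisinin as full inhibition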). The conditions noted are these: P. falciparum 3D7 in erythrocytes, SYBR Green DNA fluorescence, 72 h; at 28.5 µM (top of the series). An outline of the steps:
(§1)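 Erythrocytes infected with P. falciparum (0.3% parasitemia, 2.5% hematocrit) incubated with compounds 72 h at 37 C, 5% CO2. Lysis with saponin/Triton buffer containing SYBR Green I, overnight at room temperature in the dark; DNA fluorescence (485/535 nm) normalised to 0.29 uM artemisinin and DMSO.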

Test [20] can be described thus: qHTS profiling of the MIPE4 collection as inhibitors of Plasmodium falciparum (DD2) proliferation (AID 743345; call rule not given here). Particulars: P. falciparum Dd2 in erythrocytes, SYBR Green DNA, 72 h; at 28.5 µM (top of the series). An outline of the steps: as §1
Test [21] in a line: qHTS profiling of the MIPE4 collection as inhibitors of Plasmodium falciparum (DD2) proliferation (Rep 2) (AID 743346; call rule not given here). Particulars: P. falciparum Dd2 in erythrocytes, SYBR Green DNA, 72 h; at 28.5 µM (top of the series). An outline of the steps:
as §1

Test [22] in a line: qHTS profiling of the MIPE4 collection as inhibitors of Plasmodium falciparum (HB3) proliferation (AID 743347; call rule not given here;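 note: plate controls were DMSO vehicle wells for no effect and artemisinin wells for full effect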). Particulars: P. falciparum HB3 in erythrocytes, SYBR Green DNA, 72 h; at 28.5 µM (top of the series). An outline of the steps: as §1

We go through three compounds from PubChem BioAssay (NCATS).

Inconclusive results are not listed. Activity calls are given as the source filed them. Unless noted, calls come from the whole dose curve; as a rule, active = well fitted curve in the direction sought with a large enough effect; inconclusive = small, poorly fitted or top-dose-only effect, or another doubt; inactive = no such curve, though single readings can be large; an effect the other way counts as inactive or inconclusive. Some results are limits rather than exact numbers.

Glutathione peroxidase 1 (Homo sapiens), sequence (P07203 whole entry, looked up): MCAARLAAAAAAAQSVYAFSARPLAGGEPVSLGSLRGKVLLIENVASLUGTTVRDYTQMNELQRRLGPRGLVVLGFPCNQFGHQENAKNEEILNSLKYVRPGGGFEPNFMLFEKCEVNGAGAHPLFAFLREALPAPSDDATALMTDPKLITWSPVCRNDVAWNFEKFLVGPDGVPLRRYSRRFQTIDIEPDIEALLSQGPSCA
Glucocorticoid receptor (Homo sapiens), sequence (P04150 whole entry, looked up, the tested form may be a part): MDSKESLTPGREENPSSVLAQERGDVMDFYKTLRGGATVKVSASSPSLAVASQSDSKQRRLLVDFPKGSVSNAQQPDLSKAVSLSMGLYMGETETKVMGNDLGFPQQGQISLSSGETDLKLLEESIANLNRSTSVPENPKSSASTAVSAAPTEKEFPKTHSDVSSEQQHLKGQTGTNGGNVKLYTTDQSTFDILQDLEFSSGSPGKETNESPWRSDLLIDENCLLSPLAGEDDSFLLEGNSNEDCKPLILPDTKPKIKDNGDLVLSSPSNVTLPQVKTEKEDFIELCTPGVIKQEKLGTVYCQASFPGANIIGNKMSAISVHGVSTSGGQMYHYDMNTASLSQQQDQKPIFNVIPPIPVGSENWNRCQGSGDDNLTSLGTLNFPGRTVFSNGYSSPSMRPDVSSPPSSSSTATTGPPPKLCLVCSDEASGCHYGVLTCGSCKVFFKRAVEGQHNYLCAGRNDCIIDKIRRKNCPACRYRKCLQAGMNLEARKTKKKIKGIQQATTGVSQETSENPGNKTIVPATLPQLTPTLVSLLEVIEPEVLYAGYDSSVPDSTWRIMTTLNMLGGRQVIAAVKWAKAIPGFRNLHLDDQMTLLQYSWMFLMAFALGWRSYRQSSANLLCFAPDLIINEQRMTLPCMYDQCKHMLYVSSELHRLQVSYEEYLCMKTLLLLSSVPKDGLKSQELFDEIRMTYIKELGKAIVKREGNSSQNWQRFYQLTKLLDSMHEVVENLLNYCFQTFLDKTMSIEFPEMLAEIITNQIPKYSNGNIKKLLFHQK
Cytochrome P450 3A4 (Homo sapiens), sequence (P08684 whole entry, looked up): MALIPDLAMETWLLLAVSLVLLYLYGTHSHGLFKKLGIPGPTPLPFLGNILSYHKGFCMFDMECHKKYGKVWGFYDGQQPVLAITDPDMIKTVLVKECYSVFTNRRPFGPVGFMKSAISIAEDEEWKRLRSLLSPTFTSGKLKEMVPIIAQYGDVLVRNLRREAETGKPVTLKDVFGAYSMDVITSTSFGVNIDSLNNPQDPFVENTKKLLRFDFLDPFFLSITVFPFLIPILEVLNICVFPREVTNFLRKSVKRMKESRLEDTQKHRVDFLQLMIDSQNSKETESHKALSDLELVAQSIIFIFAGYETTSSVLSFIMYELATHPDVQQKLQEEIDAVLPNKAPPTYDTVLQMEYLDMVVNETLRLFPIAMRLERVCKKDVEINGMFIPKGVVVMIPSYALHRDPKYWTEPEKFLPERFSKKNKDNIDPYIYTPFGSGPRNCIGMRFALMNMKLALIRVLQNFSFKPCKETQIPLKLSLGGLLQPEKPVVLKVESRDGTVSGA
Cytochrome P450 1A2 (Homo sapiens), sequence (P05177 whole entry, looked up, the tested form may be a part): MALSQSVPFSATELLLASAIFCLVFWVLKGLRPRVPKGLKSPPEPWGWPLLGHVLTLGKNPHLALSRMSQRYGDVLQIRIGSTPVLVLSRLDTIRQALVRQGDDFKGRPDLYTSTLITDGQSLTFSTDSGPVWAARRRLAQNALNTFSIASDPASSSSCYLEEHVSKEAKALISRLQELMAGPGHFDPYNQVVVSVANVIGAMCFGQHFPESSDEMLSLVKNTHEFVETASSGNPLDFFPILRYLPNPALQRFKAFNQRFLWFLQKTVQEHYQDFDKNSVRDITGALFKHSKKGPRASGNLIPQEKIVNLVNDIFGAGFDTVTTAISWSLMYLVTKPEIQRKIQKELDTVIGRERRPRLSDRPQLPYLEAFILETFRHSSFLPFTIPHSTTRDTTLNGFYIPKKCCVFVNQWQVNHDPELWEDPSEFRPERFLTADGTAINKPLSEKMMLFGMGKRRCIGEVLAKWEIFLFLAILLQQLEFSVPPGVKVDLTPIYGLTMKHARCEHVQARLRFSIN
DNA dC->dU-editing enzyme APOBEC-3G (Homo sapiens), sequence (Q9HC16 whole entry, looked up): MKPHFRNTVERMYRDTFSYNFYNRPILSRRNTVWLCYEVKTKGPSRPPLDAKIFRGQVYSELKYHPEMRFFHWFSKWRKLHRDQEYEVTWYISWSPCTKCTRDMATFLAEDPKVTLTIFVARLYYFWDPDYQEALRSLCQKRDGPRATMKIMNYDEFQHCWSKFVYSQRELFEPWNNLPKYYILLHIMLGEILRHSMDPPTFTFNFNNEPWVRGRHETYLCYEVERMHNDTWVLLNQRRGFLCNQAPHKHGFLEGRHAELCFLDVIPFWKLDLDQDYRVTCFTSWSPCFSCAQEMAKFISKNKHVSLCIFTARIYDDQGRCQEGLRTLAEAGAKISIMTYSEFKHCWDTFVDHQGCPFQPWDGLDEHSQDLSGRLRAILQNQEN
Cytochrome P450 2C19 (Homo sapiens), sequence (P33261 whole entry, looked up): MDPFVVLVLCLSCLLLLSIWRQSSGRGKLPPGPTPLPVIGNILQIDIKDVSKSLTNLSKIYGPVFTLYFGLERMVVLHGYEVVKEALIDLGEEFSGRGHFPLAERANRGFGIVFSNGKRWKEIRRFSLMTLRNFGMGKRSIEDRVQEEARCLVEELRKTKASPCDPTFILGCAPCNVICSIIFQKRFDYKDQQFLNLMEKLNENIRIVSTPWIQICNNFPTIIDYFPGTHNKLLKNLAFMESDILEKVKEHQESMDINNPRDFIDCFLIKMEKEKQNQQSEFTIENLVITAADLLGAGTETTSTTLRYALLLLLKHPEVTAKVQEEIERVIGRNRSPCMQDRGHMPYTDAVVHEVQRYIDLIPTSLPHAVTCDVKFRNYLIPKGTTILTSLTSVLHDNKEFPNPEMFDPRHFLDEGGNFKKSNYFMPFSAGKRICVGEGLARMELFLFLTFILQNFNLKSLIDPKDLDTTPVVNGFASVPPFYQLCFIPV
Cytochrome P450 2C9 (Homo sapiens), sequence (P11712 whole entry, looked up): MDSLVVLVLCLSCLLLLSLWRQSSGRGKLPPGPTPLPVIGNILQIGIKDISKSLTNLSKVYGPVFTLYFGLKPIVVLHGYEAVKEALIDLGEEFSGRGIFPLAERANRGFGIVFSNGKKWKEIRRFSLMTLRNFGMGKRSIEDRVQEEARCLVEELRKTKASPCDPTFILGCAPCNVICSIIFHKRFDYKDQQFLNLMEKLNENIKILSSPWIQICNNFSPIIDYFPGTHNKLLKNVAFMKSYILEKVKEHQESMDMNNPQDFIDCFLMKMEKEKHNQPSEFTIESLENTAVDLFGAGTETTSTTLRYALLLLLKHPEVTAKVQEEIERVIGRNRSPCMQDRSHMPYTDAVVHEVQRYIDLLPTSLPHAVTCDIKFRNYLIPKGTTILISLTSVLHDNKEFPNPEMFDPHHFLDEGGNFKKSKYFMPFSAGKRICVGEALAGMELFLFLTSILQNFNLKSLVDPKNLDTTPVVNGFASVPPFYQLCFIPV
Cytochrome P450 2D6 (Homo sapiens), sequence (P10635 whole entry, looked up): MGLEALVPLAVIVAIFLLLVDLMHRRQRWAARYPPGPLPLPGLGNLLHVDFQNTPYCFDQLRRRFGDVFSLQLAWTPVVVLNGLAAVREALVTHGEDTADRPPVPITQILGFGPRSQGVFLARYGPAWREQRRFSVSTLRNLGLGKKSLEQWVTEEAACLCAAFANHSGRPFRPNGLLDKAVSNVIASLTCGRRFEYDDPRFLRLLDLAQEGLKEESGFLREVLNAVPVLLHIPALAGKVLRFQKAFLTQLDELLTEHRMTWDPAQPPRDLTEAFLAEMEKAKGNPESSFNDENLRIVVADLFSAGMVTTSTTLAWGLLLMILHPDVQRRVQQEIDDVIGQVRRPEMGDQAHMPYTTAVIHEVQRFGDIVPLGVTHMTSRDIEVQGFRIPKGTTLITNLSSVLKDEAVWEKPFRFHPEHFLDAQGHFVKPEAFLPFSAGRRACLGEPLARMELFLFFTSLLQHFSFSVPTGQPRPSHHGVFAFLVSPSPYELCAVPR
Ubiquitin carboxyl-terminal hydrolase 1 (Homo sapiens), sequence (O94782 whole entry, looked up): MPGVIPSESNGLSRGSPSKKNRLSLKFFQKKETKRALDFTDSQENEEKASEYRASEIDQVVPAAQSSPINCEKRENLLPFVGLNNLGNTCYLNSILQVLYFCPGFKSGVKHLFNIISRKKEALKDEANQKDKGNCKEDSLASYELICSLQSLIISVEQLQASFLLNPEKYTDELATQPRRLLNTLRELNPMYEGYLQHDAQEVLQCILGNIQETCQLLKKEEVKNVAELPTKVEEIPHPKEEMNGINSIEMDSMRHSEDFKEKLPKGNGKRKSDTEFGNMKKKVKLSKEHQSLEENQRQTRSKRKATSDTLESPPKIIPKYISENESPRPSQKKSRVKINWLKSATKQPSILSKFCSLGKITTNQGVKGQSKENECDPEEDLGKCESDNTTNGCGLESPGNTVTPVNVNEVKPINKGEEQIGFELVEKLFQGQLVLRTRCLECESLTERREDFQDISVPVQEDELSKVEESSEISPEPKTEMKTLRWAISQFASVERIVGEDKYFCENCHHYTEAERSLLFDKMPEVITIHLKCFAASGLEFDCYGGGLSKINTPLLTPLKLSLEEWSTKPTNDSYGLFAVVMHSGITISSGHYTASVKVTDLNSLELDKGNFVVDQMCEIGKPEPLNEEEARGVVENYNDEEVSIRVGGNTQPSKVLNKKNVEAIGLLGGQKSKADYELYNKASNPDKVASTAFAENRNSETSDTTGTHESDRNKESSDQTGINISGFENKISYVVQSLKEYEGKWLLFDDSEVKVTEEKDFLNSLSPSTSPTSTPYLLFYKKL

As to `COc1cc(/C=C(\C#N)C(N)=O)cc(CSc2nc3ccccc3s2)c1O`, the Potency was 1.26 µM (active) in test [1]; > 46 µM (inactive) in test [2]; 3.98 µM (active) in test [4]; 0.0251 µM (active) in [6]; 3.16 µM (active) in [7]. Also, the Potency result in test [3], in [5], in [8], in test [9], in test [10] and in test [11] was “inactive” throughout. Further, the Potency result in test [12], in test [13], in [14] and in test [15] was “inactive” in each case.
Consider `O=C(O)c1ccc2c3c1cccc3c(=O)n1c3ccccc3nc21`, for which the Potency in [1] was 15.8 µM (active); in [16] it was > 46 µM (inactive); in test [2] it was > 46 µM (inactive); in test [17], 0.158 µM (active); in test [7], 3.98 µM (active). Further, the Potency entry in [18], in test [8], in test [9], in [10], in test [11] and in test [14] was “inactive” throughout. Besides, in test [15], the Potency entry was “inactive”. In addition, the parasite growth, % of DMSO control in test [19] turned out to be 91.8%. For the same compound, the parasite growth remaining, % of DMSO control (lower = more inhibition) in test [20] came out at 97.7%. Besides, in [21], the parasite growth, % of control (lower = inhibition) was 85.8%. This compound registered a growth, % of control in [22] of 60.1%.
`COc1ccc(C(=O)Nc2sc3c(c2C(N)=O)CCCC3)cc1OC`: the Potency result in test [9], in [10], in test [11], in test [12], in [13] and in test [14] was “inactive” each time. Besides, in test [15], the Potency entry is “inactive”.
